# SENP8 block-1 = inhibitors of human SENP8 protease | Q96LD8 | AID 2540 | 1.2% of 330,000 active | purified SENP8, Z-RLRGG-aminoluciferin cleavage, luminescence | inhibition, % at 10 µM; in the data active means inhibition above about 50%
# Target sequence (Q96LD8 whole entry, looked up): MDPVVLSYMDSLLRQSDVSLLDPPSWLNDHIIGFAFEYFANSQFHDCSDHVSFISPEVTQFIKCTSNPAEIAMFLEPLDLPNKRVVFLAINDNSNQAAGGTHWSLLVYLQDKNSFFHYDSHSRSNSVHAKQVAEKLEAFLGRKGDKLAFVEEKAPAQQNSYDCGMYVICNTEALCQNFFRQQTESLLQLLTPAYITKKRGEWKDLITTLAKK
# SENP6 inh = inhibitors of human SENP6 protease | Q9GZR1 | Recombinant SENP6 catalytic domain, aminoluciferin luminescence | inhibition, % at 10 µM | 1.8% of 330,000 active | AID 2599;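 active means inhibition above about 50% at the single tested dose, limit read from the data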;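 further: plate controls were DMSO wells with enzyme for no effect and DMSO wells lacking enzyme for full effect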
# SENP8 block-2 = blocks human SENP8 cleavage of Nedd8 substrate; 0.64% of 360,000 active; inhibition, % at 20 µM; recombinant SENP8, Nedd8 substrate fluorescence; in the data active means inhibition mostly above about 40%, no sharp cut-off; inactive means mostly below about 27%
# SENP7 block = inhibitors of human SENP7 protease | Q9BQF6 | recombinant SENP7, Z-RLRGG-aminoluciferin luminescence, 40 min | inhibition, % at 5 µM | 1.5% of 330,000 active | AID 434973;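 active means inhibition above about 50% at the single test dose, limit read from the data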;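 further: plate controls were DMSO with enzyme for no effect and no enzyme buffer wells for full effect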
# Target sequence (Q9BQF6 706-1050 limits assumed): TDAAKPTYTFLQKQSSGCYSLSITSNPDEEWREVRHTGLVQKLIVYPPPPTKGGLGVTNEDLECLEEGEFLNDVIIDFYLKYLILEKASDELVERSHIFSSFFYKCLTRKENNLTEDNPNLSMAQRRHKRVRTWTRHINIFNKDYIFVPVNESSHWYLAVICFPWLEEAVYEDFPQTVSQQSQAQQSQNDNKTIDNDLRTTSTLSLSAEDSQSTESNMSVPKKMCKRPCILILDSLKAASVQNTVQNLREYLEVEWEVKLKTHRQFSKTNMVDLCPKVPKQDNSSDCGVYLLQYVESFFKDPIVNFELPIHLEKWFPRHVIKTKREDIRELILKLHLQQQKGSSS
# PPC-1+TRAIL kill = PPC-1 cancer cell killing with TRAIL present | PPC-1 cells + TRAIL, ATPLite viability luminescence | cell killing (% activity), % at 4 µM or 5 µM | 0.41% of 220,000 active;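 active means cell killing above 50% in the first pass at 4 µM, then a duplicate retest at 5 µM averaging 50% or more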;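 further: plate controls were cells with TRAIL plus DMSO for no effect and medium-only wells lacking cells for full effect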
# C8 TRAIL sens = sensitizes caspase-8 expressing cells to TRAIL; NB7+C8 cells + TRAIL, ATPlite viability luminescence; inhibition (viability loss, TRAIL sensitization), % at 10 µM; 1% of 360,000 active; AID 624354;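 active means compounds causing at least 50% loss of cell viability in the single-dose screen, relative to plate controls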
# SENP8 inh conf = SENP8 (human) inhibition, single concentration confirmation; purified SENP8, Nedd8-AMC/pro-Nedd8 cleavage fluorescence, 30 min; 15% of 1,400 active; inhibition, % at 25 µM; shares compounds with SENP8 block-2; in the data active means inhibition mostly above about 39%, no sharp cut-off; inactive means mostly below about 34%
# * = called active by the depositor; i = inactive; . = not tested or not shown. Hits are enriched below; roughly 3% of the tested compounds scored in any of these assays.
SMILES,SENP8 block-1,SENP6 inh,SENP8 block-2,SENP7 block,PPC-1+TRAIL kill,C8 TRAIL sens,SENP8 inh conf
CCCC1CCC(=NNC(=O)CNc2ccc(OC)cc2)CC1 (stereo not drawn),0.0,-6.7,59.2*,-0.1,26.7,13.2,13.0
COc1cccc(C=Nc2cc(C(C)C)c(O)cc2C)c1O,.,.,69.5*,.,.,-2.6,23.4
CC(C)=CCC/C(C)=C/COc1c2occc2cc2ccc(=O)oc12,-12.2,-12.7,57.4*,-13.8,.,-2.2,6.8
CN(C)c1ccc(/C=C(\C#N)c2ccccc2)cc1,.,.,12.6,.,24.1,47.5,.
O=S(=O)(Cc1ccccc1)NCc1cccnc1,8.7,-7.1,-3.4,3.1,5.1,-4.3,.
O=C(NCCNC(=O)c1cc(Cl)ccc1Cl)c1ccccn1,-4.0,-3.6,12.5,6.4,.,-10.6,.
O=C(NCc1ccc2c(c1)OCO2)C(c1ccco1)N(C(=O)c1csnn1)c1ccccc1 (stereo not drawn),8.0,-5.3,40.6*,-1.8,26.2,-6.8,1.2
CCS(=O)(=O)N1CCN(c2ccc([N+](=O)[O-])c(NC(C)c3ccccc3)c2)CC1 (stereo not drawn),-0.1,-0.6,60.2*,2.5,5.4,-0.3,0.5
CC(C)C(=O)N1CCC1(C)C(=O)Nc1ccc2[nH]ccc2c1 (stereo not drawn),.,.,8.1,.,.,-40.4,.
Nc1c(Br)cc(Br)c2c1[nH]c(=O)c1ccccc12,.,.,73.4*,.,.,-9.4,11.9
CC(C)(C)Nc1nc(N2CCCC2)nc(N2CCCC2)n1,-1.4,-2.6,43.6*,6.9,8.6,40.8,15.5
O=C(N/N=C1\CCCc2ccccc21)c1ccccc1Cl,-1.0,18.1,6.1,3.9,5.5,-3.1,.
O=C1SCCN1N=Cc1ccc([N+](=O)[O-])o1,.,.,55.1*,.,.,13.1,17.7
CC1(C)CCC[C@]2(C)C(CS(=O)c3ccccc3)=C(C=O)CC[C@@H]12 (stereo partly drawn),2.6,-4.2,23.5,-0.5,.,-0.5,.
CC1(C)Cc2c(cnn2-c2ccc(F)cc2)C(NC(=O)c2ccc(=O)oc2)C1 (stereo not drawn),4.8,-10.6,-18.2,5.6,.,-47.6,.
CCc1nc2ccccc2c(C(=O)OCCN2C(=O)c3ccccc3C2=O)c1C,5.4,1.2,42.3*,3.1,-3.6,-2.1,32.4
COc1ccc(Cc2c(C(C)(C)C)nc3c(C)cc(Br)cn23)c(C)c1,.,.,-9.1,.,.,-14.3,.
N#CC(C(=O)c1ccccc1)=C1SCCS1,-2.1,6.6,41.8*,3.3,0.9,-12.1,9.1
COc1ccc(Cn2c(N)c(C#N)c3nc4ccccc4nc32)cc1OC,15.7,34.1,i,13.8,0.1,-22.1,.
CCNc1nc2c(c(=O)n(C)c(=O)n2C)n1CCCc1ccccc1,4.2,-1.3,4.0,5.0,.,2.4,.
COc1ccc(C2=NN(C(=O)c3ccco3)C(c3ccco3)C2)cc1OC (stereo not drawn),7.3,-26.9,-44.0,0.6,.,-8.2,.
Cc1c(Cl)cccc1NC(=O)CSC(C)c1nc2ccccc2c(=O)[nH]1 (stereo not drawn),-5.2,-6.0,26.6*,1.2,.,-1.5,1.6
COc1cc(/C=N/N2CCOCC2)ccc1OCc1ccc(Cl)cc1,4.3,22.8,42.0*,5.7,12.9,-3.6,8.4
COc1cc(-c2cc(=O)c3c(O)cc(O)cc3o2)ccc1O,23.9,41.0,55.7*,32.0,-9.7,-21.3,16.1
Cc1ccc(NC(=O)CSCc2c(C)noc2C)cc1C,-7.2,-16.6,40.2*,-11.1,0.0,-2.3,24.6
SMILES,SENP8 block-1,SENP6 inh,SENP8 block-2,SENP7 block,PPC-1+TRAIL kill,C8 TRAIL sens,SENP8 inh conf
CCn1cc(-c2cc(C(=O)O)c3ccccc3n2)c(C)n1,-12.1,-21.2,-420.2,-1.8,27.7,14.5,.
O=[N+]([O-])c1ccccc1N=Nc1c(O)[nH]c2ccc(F)cc12,.,.,27.8,.,.,-11.9,.
O=C(c1cccc2ccccc12)N1CCN(c2ccc([N+](=O)[O-])c(NCc3ccco3)c2)CC1,-3.0,-9.1,42.4*,0.6,18.0,1.7,9.9
Cc1ccc(C)c(C(=O)OCC(=O)Nc2ccc(N3CCOCC3)cc2)c1,-0.5,8.7,-18.2,6.2,5.0,0.9,.
Cc1ccc(S(=O)(=O)N(CC(=O)Nc2ccc(Cl)c([N+](=O)[O-])c2)C2CCCCC2)cc1,1.5,-0.2,45.0*,10.5,-1.0,4.1,18.2
COc1ccc(NC(=O)CN2C(=O)NC3(CCCCCC3)C2=O)cc1Cl,8.1,-20.3,14.4,2.6,.,-0.9,.
O=C1Cc2ccccc2C(=O)N1Cc1cccc(Cl)c1,.,.,102.6*,.,.,-9.9,45.8*
Cc1cc(C)cc(OC(=O)C23CCC(C)(C(=O)O2)C3(C)C)c1 (stereo not drawn),-0.1,-8.9,18.9,-2.6,1.2,-1.5,.
O=C(CNc1cccc([N+](=O)[O-])c1)N/N=C/c1ccc([N+](=O)[O-])o1,8.3,1.8,40.1*,4.3,29.5,25.6,22.5
Cc1ccc2sc(NNC(=O)c3cc(=O)c4ccccc4o3)nc2c1C,93.5*,95.8*,66.3*,19.0,10.8,-17.5,24.7
COc1ccc(C(=O)Nc2ccc(C3(C#N)CCCC3)cc2)cc1,-12.0,-19.7,4.0,-7.1,9.2,29.7,.
CCCC(=O)N1CCC1(C)C(=O)NCc1ccccc1SC (stereo not drawn),.,.,10.9,.,.,-12.6,.
Cc1nc2ccc(NC(=O)c3ccccc3)cc2s1,3.9,-10.9,1.6,1.4,26.8,7.7,.
CN(C)c1ccc(NC(=O)CSc2nc3c(c(=O)[nH]2)CCCC3)cc1,3.6,13.5,44.7*,2.9,-7.4,6.6,18.3
Cc1cc(C)c(S(=O)(=O)NCc2cccs2)cc1C,-14.8,-1.6,0.7,-13.3,.,-15.1,.
Nc1ccc2oc(-c3cc(Br)ccc3Cl)nc2c1,-0.9,11.3,-99.8,7.9,15.3,2.0,.
CCN(CC)S(=O)(=O)c1cccc(C(=O)NCCCn2ccnc2)c1,-0.4,2.6,41.7*,-3.5,1.9,35.3,17.3
Cc1ccc(-c2csc(N/N=C/c3ccco3)n2)cc1,-0.2,6.7,-21.0,6.2,13.5,1.3,.
CC1CCCC/C1=N/Nc1ccc([N+](=O)[O-])cc1[N+](=O)[O-] (stereo not drawn),-2.6,7.9,47.1*,-2.6,1.1,0.2,-1.0
Oc1cccc(/C=N/N(Cc2ccccc2)c2ccccc2)c1,5.9,-33.5,13.1,17.7,21.6,-3.4,.
CC(=O)CC(c1ccccc1)S(=O)(=O)c1ccc([N+](=O)[O-])cc1 (stereo not drawn),2.9,-1.4,11.9,7.9,.,-11.9,.

# Screens (PubChem)
